In PubChem BioAssay AID1730 (National Center for Advancing Translational Sciences (NCATS), 2009):
Results filed as inconclusive are left out. Where a call stands in place of a potency, no number is given. The source made the active and inactive calls. Calls come from the whole dose curve; as a rule, active = well fitted inhibition curve with a large enough effect; inconclusive = small, poorly fitted or top-dose-only effect; inactive = no such curve, though single readings can be large or run the other way.

assay: Counterscreen Assay for Inhibitors of the ERK Signaling Pathway using a Homogeneous Screening Assay; conditions: AlphaScreen bead counterscreen in cell lysate, 5 h; series mostly up to 45.6 µM
How it was run: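 Counter-screen for AlphaScreen artefacts: biotinylated rabbit IgG bridges streptavidin donor and protein-A acceptor beads. Lysates came from HEK293 cells given compound (up to 46 uM, 30 min, 37C) then vasopressin 25 nM, 5 min. Hill-derived AC50s; controls DMSO and 25 nM IgG.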

Compound	Potency
CC1(C)OC(c2ccccc2)=C/C(=C/C=C2C(=O)c3ccccc3C2=O)O1	2.24 µM (active)
O=C(c1cccs1)c1no[n+]([O-])c1C(=O)c1cccs1	inactive
CCCNc1ncnc2sc(C)c(C)c12	inactive
COc1ccc(-c2ccc(SCC(=O)N3CCCC3)nn2)cc1OC	inactive
COc1ccc(N=C2C(=Nc3ccc(OC)cc3)N(c3ccc(OC)cc3)C(=S)N2C)cc1	4.47 µM (active)
C=C[C@@]1(C)CC(=O)[C@@]2(O)[C@@]3(C)[C@@H](O)CCC(C)(C)[C@@H]3[C@H](OC(=O)CCN(C)C)[C@H](OC(C)=O)[C@@]2(C)O1	inactive
CS(=O)(=O)Nc1cccc(-c2ccc3ncnc(Nc4ccc(F)cc4)c3c2)c1	inactive
COc1ccc(C(=O)c2ccc(Cl)c([N+](=O)[O-])c2)cc1	inactive
CCCCOc1cc(CC2CNC(=O)N2)ccc1OC (stereo not given)	inactive
c1ccc(Oc2nc(NCc3ccco3)nc(NCc3ccco3)n2)cc1	inactive
COC(=O)Cc1c(C)c2ccc(OC(=O)c3ccco3)cc2oc1=O	inactive
COc1cc2ncnc(Nc3cccc(Cl)c3)c2cc1OC	inactive
Cc1cc2nc3ccc(=[N+](C)C)cc-3sc2cc1N	inactive
O=c1cc(-c2ccc(O)cc2)oc2cccc(O)c12	inactive
Cc1nc2ccccc2nc(=O)c1NNc1ccccc1	inactive
Cc1nc2ccccc2c2oc(C(=O)N3CCc4ccccc4C3)cc12	inactive
Cn1nc(-c2ccc(Cl)cc2)nc2c(=O)n(C)c(=O)nc1-2	inactive
CN(C)c1ccc(Nc2c3c4c(cccc4n(C)c2=O)C(=O)c2ccccc2-3)cc1	3.16 µM (active)
CCOC(=O)Cc1csc(NC(=O)CSc2ncnc3c2cnn3-c2ccc(OC)cc2)n1	inactive
CC(C)Cn1c(N)c(C(=O)CSc2ccc3c(c2)OCCO3)c(=O)n(C)c1=O	inactive
Cc1ccc(NNc2c(C)nc3ccccc3nc2=O)cc1	inactive
O=C1c2ccccc2C(=O)c2c1cccc2N1CCCC1	10 µM (active)
Cc1cccc(CNc2ncnc3ccc(-c4cccc(NS(C)(=O)=O)c4)cc23)c1	inactive
CCCN1C(=O)/C(=C2/C=Cc3ccccc3N2CC)SC1=S	3.55 µM (active)
CNc1cccc2c1C(=O)c1ccccc1C2=O	5.01 µM (active)
